# Like-named read-outs stand apart in the source and are kept apart here.
# Tests used:
# [1] = test system: AAK1; parameters: species or system human, MV4-11 + K-562 + COLO205 + SK-N-BE2 + OVCAR-8; conditions: read-out: apparent Kd, n = 1
# [2] = test system: BMP2K; parameters: species or system human, MV4-11 + K-562 + COLO205 + SK-N-BE2 + OVCAR-8; conditions: read-out: apparent Kd, n = 1
# [3] = test system: CLK1; parameters: species or system human, MV4-11 + K-562 + COLO205 + SK-N-BE2 + OVCAR-8; conditions: read-out: apparent Kd, n = 1
# [4] = test system: CLK4; parameters: species or system human, MV4-11 + K-562 + COLO205 + SK-N-BE2 + OVCAR-8; conditions: read-out: apparent Kd, n = 1
# [5] = test system: CSNK2A1;CSNK2A3; parameters: species or system human, MV4-11 + K-562 + COLO205 + SK-N-BE2 + OVCAR-8; conditions: read-out: apparent Kd, n = 1
# [6] = test system: CSNK2A2; parameters: species or system human, MV4-11 + K-562 + COLO205 + SK-N-BE2 + OVCAR-8; conditions: read-out: apparent Kd, n = 1
# [7] = test system: FLT4; parameters: species or system human, MV4-11 + K-562 + COLO205 + SK-N-BE2 + OVCAR-8; conditions: read-out: apparent Kd, n = 1
# [8] = test system: GAK; parameters: species or system human, MV4-11 + K-562 + COLO205 + SK-N-BE2 + OVCAR-8; conditions: read-out: apparent Kd, n = 1
# [9] = test system: GSK3A; parameters: species or system human, MV4-11 + K-562 + COLO205 + SK-N-BE2 + OVCAR-8; conditions: read-out: apparent Kd, n = 1
# [10] = test system: GSK3B; parameters: species or system human, MV4-11 + K-562 + COLO205 + SK-N-BE2 + OVCAR-8; conditions: read-out: apparent Kd, n = 1
# [11] = test system: PAK4; parameters: species or system human, MV4-11 + K-562 + COLO205 + SK-N-BE2 + OVCAR-8; conditions: read-out: apparent Kd, n = 1
# [12] = test system: PKN1; parameters: species or system human, MV4-11 + K-562 + COLO205 + SK-N-BE2 + OVCAR-8; conditions: read-out: apparent Kd, n = 1
# [13] = test system: PKN3; parameters: species or system human, MV4-11 + K-562 + COLO205 + SK-N-BE2 + OVCAR-8; conditions: read-out: apparent Kd; compound concentrations:100 nM and 1000 nM (sheet 'Samples'); n = 1
# [14] = test system: PRKAG1; parameters: species or system human, MV4-11 + K-562 + COLO205 + SK-N-BE2 + OVCAR-8; conditions: read-out: apparent Kd, n = 1
# [15] = molecular target: Q6ZSR9 (human, UniProt Q6ZSR9); parameters: species or system MV4-11 + K-562 + COLO205 + SK-N-BE2 + OVCAR-8; conditions: read-out: apparent Kd, n = 1
# Chain of Q6ZSR9 (Q6ZSR9 whole entry, looked up): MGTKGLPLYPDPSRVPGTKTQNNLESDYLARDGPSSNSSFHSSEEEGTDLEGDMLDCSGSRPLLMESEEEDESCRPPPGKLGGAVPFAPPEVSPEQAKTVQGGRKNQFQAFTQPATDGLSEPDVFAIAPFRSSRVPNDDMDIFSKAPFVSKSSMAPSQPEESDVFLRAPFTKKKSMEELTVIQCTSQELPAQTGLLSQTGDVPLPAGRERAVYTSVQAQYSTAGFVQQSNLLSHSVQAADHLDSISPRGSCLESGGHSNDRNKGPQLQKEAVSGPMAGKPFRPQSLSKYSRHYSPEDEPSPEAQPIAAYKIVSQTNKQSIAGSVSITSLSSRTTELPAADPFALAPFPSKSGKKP
# [16] = test system: RET; parameters: species or system human, MV4-11 + K-562 + COLO205 + SK-N-BE2 + OVCAR-8; conditions: read-out: apparent Kd, n = 1
# [17] = test system: SIK2; parameters: species or system human, MV4-11 + K-562 + COLO205 + SK-N-BE2 + OVCAR-8; conditions: read-out: apparent Kd, n = 1
# [18] = test system: MELK; parameters: species or system human, MV4-11 + K-562 + COLO205 + SK-N-BE2 + OVCAR-8; conditions: read-out: apparent Kd, compound concentrations: 100 nM and 1000 nM (sheet 'Samples'), n = 1
# [19] = test system: NUAK1; parameters: species or system human, MV4-11 + K-562 + COLO205 + SK-N-BE2 + OVCAR-8; conditions: read-out: apparent Kd, compound concentrations: 100 nM and 1000 nM (sheet 'Samples'), n = 1
# [20] = compound concentrations:100 nM and 1000 nM (sheet 'Samples')
structure (smiles),measurement,setting,value
CS(=O)(=O)CCn1c(=O)c(Oc2ccc(F)cc2F)cc2cnc(NC3CCOCC3)nc21 [RO5027956-000],potency estimated from few doses,[1]; [20],968 nM
same,potency estimated from few doses,[2]; [20],1020 nM
same,potency estimated from few doses,[3]; [20],1120 nM
same,potency estimated from few doses,[4]; [20],1240 nM
same,potency estimated from few doses,[5]; [20],1100 nM
same,potency estimated from few doses,[6]; [20],1530 nM
same,potency estimated from few doses,[7]; [20],1390 nM
same,potency estimated from few doses,[8]; [20],422 nM
same,potency estimated from few doses,[9]; [20],592 nM
same,potency estimated from few doses,[10]; [20],601 nM
same,potency estimated from few doses,[11]; [20],1270 nM
same,potency estimated from few doses,[12]; [20],1540 nM
same,potency estimated from few doses,[13],1230 nM
same,potency estimated from few doses,[14]; [20],812 nM
same,potency estimated from few doses,[15]; [20],932 nM
same,potency estimated from few doses,[16]; [20],823 nM
same,potency estimated from few doses,[17]; [20],1100 nM
Cc1ccccc1-n1ncc(C(=O)c2ccccc2)c1N [RO1151248-000],potency estimated from few doses,"[1]; compound concentrations: 100 nM and 1000 nM (sheet 'Samples'), CATDS: 2.38860019962077E-2",914 nM
same,potency estimated from few doses,"[5]; compound concentrations: 100 nM and 1000 nM (sheet 'Samples'), CATDS: 1.72589051675766E-2",2250 nM
same,potency estimated from few doses,"[7]; compound concentrations: 100 nM and 1000 nM (sheet 'Samples'), CATDS: 1.8880298651143101E-2",1670 nM
same,potency estimated from few doses,"[8]; compound concentrations: 100 nM and 1000 nM (sheet 'Samples'), CATDS: 3.2430470905267197E-2",506 nM
same,potency estimated from few doses,"[9]; compound concentrations: 100 nM and 1000 nM (sheet 'Samples'), CATDS: 2.9908240641474598E-2",584 nM
same,potency estimated from few doses,"[10]; compound concentrations: 100 nM and 1000 nM (sheet 'Samples'), CATDS: 2.52342080828949E-2",813 nM
same,potency estimated from few doses,"[11]; compound concentrations: 100 nM and 1000 nM (sheet 'Samples'), CATDS: 2.19543905026186E-2",1110 nM
same,potency estimated from few doses,"[12]; compound concentrations: 100 nM and 1000 nM (sheet 'Samples'), CATDS: 1.7045557740064301E-2",2350 nM
same,potency estimated from few doses,"[14]; compound concentrations: 100 nM and 1000 nM (sheet 'Samples'), CATDS: 2.5293867995276598E-2",809 nM
same,potency estimated from few doses,"[15]; compound concentrations: 100 nM and 1000 nM (sheet 'Samples'), CATDS: 2.32948628287949E-2",967 nM
same,potency estimated from few doses,"[16]; compound concentrations: 100 nM and 1000 nM (sheet 'Samples'), CATDS: 2.2142525707208802E-2",1090 nM
same,potency estimated from few doses,"[17]; compound concentrations: 100 nM and 1000 nM (sheet 'Samples'), CATDS: 2.40988460516664E-2",897 nM
CCn1c(-c2cccnc2O)nc2cnccc21 [SB-736715],potency estimated from few doses,"[1]; compound concentrations: 100 nM and 1000 nM (sheet 'Samples'), CATDS: 1.3866746573900799E-2",1530 nM
same,potency estimated from few doses,"[14]; compound concentrations: 100 nM and 1000 nM (sheet 'Samples'), CATDS: 1.40543588651099E-2",1490 nM
FC(F)(F)c1ccc(-c2ncn(CCCN3CCOCC3)c2-c2ccncc2)cc1 [SB-217780],potency estimated from few doses,"[1]; compound concentrations: 100 nM and 1000 nM (sheet 'Samples'), CATDS: 0.194449602003399",1890 nM
Cc1n[nH]c2cc(Nc3ccnc(Nc4cccc(CN5CCOCC5)c4)n3)ccc12 [GW682569X],potency estimated from few doses,"[1]; compound concentrations: 100 nM and 1000 nM (sheet 'Samples'), CATDS: 0.12351757147220301",729 nM
same,potency estimated from few doses,"[2]; compound concentrations: 100 nM and 1000 nM (sheet 'Samples'), CATDS: 0.100079515212571",1250 nM
same,potency estimated from few doses,"[15]; compound concentrations: 100 nM and 1000 nM (sheet 'Samples'), CATDS: 0.10935758268406801",981 nM
COc1cc[nH]c1/C=C1\C(=O)Nc2ccc(F)c(C#CC3(O)CCNCC3)c21.Cl [RO0282986-001],potency estimated from few doses,"[1]; compound concentrations: 100 nM and 1000 nM (sheet 'Samples'), CATDS: 4.4387438114571E-2",51.7 nM
same,potency estimated from few doses,"[2]; compound concentrations: 100 nM and 1000 nM (sheet 'Samples'), CATDS: 9.1500909624849303E-2",17.8 nM
same,potency estimated from few doses,"[3]; compound concentrations: 100 nM and 1000 nM (sheet 'Samples'), CATDS: 1.0356916336546E-2",1160 nM
same,potency estimated from few doses,"[4]; compound concentrations: 100 nM and 1000 nM (sheet 'Samples'), CATDS: 1.25074250244867E-2",634 nM
same,potency estimated from few doses,"[5]; compound concentrations: 100 nM and 1000 nM (sheet 'Samples'), CATDS: 1.42353528510114E-2",450 nM
same,potency estimated from few doses,"[6]; compound concentrations: 100 nM and 1000 nM (sheet 'Samples'), CATDS: 2.2066768869253801E-2",173 nM
same,potency estimated from few doses,"[7]; compound concentrations: 100 nM and 1000 nM (sheet 'Samples'), CATDS: 1.2160517778916E-2",687 nM
same,potency estimated from few doses,"[8]; compound concentrations: 100 nM and 1000 nM (sheet 'Samples'), CATDS: 1.5691521545656201E-2",356 nM
same,potency estimated from few doses,"[9]; compound concentrations: 100 nM and 1000 nM (sheet 'Samples'), CATDS: 1.8964305572366599E-2",235 nM
same,potency estimated from few doses,"[10]; compound concentrations: 100 nM and 1000 nM (sheet 'Samples'), CATDS: 1.5746210655388199E-2",353 nM
same,potency estimated from few doses,[18]; CATDS: 1.9967026123172499E-2,211 nM
same,potency estimated from few doses,[19]; CATDS: 4.1010981116741001E-2,58.6 nM
same,potency estimated from few doses,"[11]; compound concentrations: 100 nM and 1000 nM (sheet 'Samples'), CATDS: 2.1447100630881601E-2",183 nM
same,potency estimated from few doses,"[12]; compound concentrations: 100 nM and 1000 nM (sheet 'Samples'), CATDS: 1.1966323436805501E-2",720 nM
same,potency estimated from few doses,"[14]; compound concentrations: 100 nM and 1000 nM (sheet 'Samples'), CATDS: 1.1749589380403099E-2",761 nM
same,potency estimated from few doses,"[15]; compound concentrations: 100 nM and 1000 nM (sheet 'Samples'), CATDS: 3.8240338432775099E-2",65.6 nM
same,potency estimated from few doses,"[16]; compound concentrations: 100 nM and 1000 nM (sheet 'Samples'), CATDS: 4.4247015083228598E-2",52 nM
same,potency estimated from few doses,"[17]; compound concentrations: 100 nM and 1000 nM (sheet 'Samples'), CATDS: 1.2903831315266401E-2",581 nM
c1cnn2ncc(-c3ccnc(Nc4ccc5c(c4)OCCO5)n3)c2c1 [GW806290X],potency estimated from few doses,"[1]; compound concentrations: 100 nM and 1000 nM (sheet 'Samples'), CATDS: 2.3873616537329799E-2",1080 nM
same,potency estimated from few doses,"[3]; compound concentrations: 100 nM and 1000 nM (sheet 'Samples'), CATDS: 6.6494036250362598E-2",106 nM
same,potency estimated from few doses,"[4]; compound concentrations: 100 nM and 1000 nM (sheet 'Samples'), CATDS: 9.8127081360261201E-2",57.2 nM
same,potency estimated from few doses,"[9]; compound concentrations: 100 nM and 1000 nM (sheet 'Samples'), CATDS: 3.86716280658417E-2",308 nM
same,potency estimated from few doses,"[10]; compound concentrations: 100 nM and 1000 nM (sheet 'Samples'), CATDS: 6.1886578646693099E-2",121 nM
same,potency estimated from few doses,[18]; CATDS: 1.9268078616401899E-2,2360 nM
same,potency estimated from few doses,[19]; CATDS: 2.7516933063414101E-2,713 nM
same,potency estimated from few doses,"[15]; compound concentrations: 100 nM and 1000 nM (sheet 'Samples'), CATDS: 2.3514563204250299E-2",1130 nM
NCC(NC(=O)c1cc(-c2cn[nH]c2)c(-c2ccnc3[nH]ccc23)s1)c1ccccc1.NCC(NC(=O)c1cc(-c2cn[nH]c2)c(-c2ccnc3[nH]ccc23)s1)c1ccccc1.O=C(O)C(F)(F)F.O=C(O)C(F)(F)F (centres unmarked) [GSK1325775A],potency estimated from few doses,"[1]; compound concentrations: 100 nM and 1000 nM (sheet 'Samples'), CATDS: 3.6567153264384103E-2",1070 nM
same,potency estimated from few doses,"[2]; compound concentrations: 100 nM and 1000 nM (sheet 'Samples'), CATDS: 3.9732447761342798E-2",847 nM
same,potency estimated from few doses,"[12]; compound concentrations: 100 nM and 1000 nM (sheet 'Samples'), CATDS: 2.9340466494355399E-2",2310 nM
same,potency estimated from few doses,"[15]; compound concentrations: 100 nM and 1000 nM (sheet 'Samples'), CATDS: 4.0068531071680201E-2",829 nM
Cc1cc(-c2ccnc(Nc3cccc(C#N)c3)n2)cc(C)c1O [GSK1440913A],potency estimated from few doses,"[1]; compound concentrations: 100 nM and 1000 nM (sheet 'Samples'), CATDS: 0.22953291556049499",120 nM
same,potency estimated from few doses,"[2]; compound concentrations: 100 nM and 1000 nM (sheet 'Samples'), CATDS: 0.10539472264710199",564 nM
same,potency estimated from few doses,"[15]; compound concentrations: 100 nM and 1000 nM (sheet 'Samples'), CATDS: 0.240078758272596",111 nM

# Reference: publication PMC11062922 (Nature Chemical Biology, 2023)
